Measured values: PubChem BioAssay
Results with a measured potency or affinity are listed apart. The source made the active and inactive calls. No rule for the calls is given here.

Each compound was assayed against Plasmodium falciparum protein kinase 6 (PK6, PF3D7_1337100) (UniProt Q8IDW1) (assay: PfPK6 kinase inhibitors, biochemical, TCAMS library (AID 1159586)). Conditions: recombinant PfPK6, Kinase-Glo ATP depletion luminescence.
Sequence of Plasmodium falciparum protein kinase 6 (PK6, PF3D7_1337100) (Q8IDW1 1-305): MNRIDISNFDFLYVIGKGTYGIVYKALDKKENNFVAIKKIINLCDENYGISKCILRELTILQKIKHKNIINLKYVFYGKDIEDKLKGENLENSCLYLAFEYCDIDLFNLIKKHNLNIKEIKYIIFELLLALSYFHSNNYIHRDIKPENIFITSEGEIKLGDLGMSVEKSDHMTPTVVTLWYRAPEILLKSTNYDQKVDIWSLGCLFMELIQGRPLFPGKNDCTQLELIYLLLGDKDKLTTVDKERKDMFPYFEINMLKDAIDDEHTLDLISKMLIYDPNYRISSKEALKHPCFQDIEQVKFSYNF

`O=[N+]([O-])c1ccc(-n2nc(Cc3ccccc3)n(Cc3cccc(F)c3)c2=S)c(C(F)(F)F)c1` was tested. Which outcome did it give?
Its outcome is “inactive”.

How did the outcome turn out when `O=C(NCCN1CCC(c2ncc(-c3ccccc3)o2)CC1)c1ccc(NC(=O)c2ccc(Cl)cc2)cc1` was run?
Its outcome is “inactive”.

Which outcome does the source give for `CC(C)c1sc(N2CCN(C)CC2)nc1C(=O)Nc1cccc2c1CCCC2` here?
Its outcome is “inactive”.

With `Cc1ccccc1NC(=O)C1CSCN1C(=O)OCc1ccccc1` (stereo not given) as the compound, how does the outcome read?
Its outcome is “inactive”.

With `COc1ccc2ncc(F)c(CCN3C[C@H](CNCc4cc(F)c5c(c4)NC(=O)CO5)[C@H](O)C3)c2n1` as the compound, how does the outcome read?
Its outcome is “inactive”.

With `COc1cc(Br)ccc1N1CCN(CCCCNC(=O)c2ccc(NC(=O)c3ccc(Cl)cc3)cc2)CC1` as the compound, how does the outcome read?
The outcome was “inactive”.

How did the outcome turn out when `CC(C)CCN1CCC(Oc2ccc(NC(=O)c3ccc4ncccc4c3)cc2Cl)C1` (stereo not given) was run?
The outcome was “inactive”.

With `CC(C)Cc1c(O)nc(SCCN2CCOCC2)[nH]c1=O` as the compound, how does the outcome read?
Its outcome is “inactive”.

`O=C(Nc1cccc(CN2CCCN(Cc3ccc(F)cc3)CC2)c1)c1ccc(Cl)c(Cl)c1` was tested. Which outcome did it give?
Its outcome is “inactive”.

How did the outcome turn out when `CCC[C@@H]([C@@H](CC1CCCCC1)C(=O)N[C@H](C(=O)Nc1nccs1)[C@H](C)O)N(O)C=O` was run?
The outcome was “inactive”.

How did the outcome turn out when `O=C(Nc1ccc(C(=O)N2CCN(CCN3CCN(c4cccc(C(F)(F)F)c4)CC3)CC2)cc1)c1ccc(OC(F)(F)F)cc1` was run?
The outcome was “inactive”.

With `c1ccc(CNc2nc(NCCc3cnc[nH]3)nc(NCc3cccc4ccccc34)n2)cc1` as the compound, how does the outcome read?
The outcome was “inactive”.

How did the outcome turn out when `COc1ccc(C2CCN(CCCCNC(=O)c3ccc(NC(=O)c4ccc(Cl)cc4)cc3)CC2)c(C)c1` was run?
Its outcome is “inactive”.

Which outcome does the source give for `c1cncc(Oc2ccc(Nc3ccnc4cc(-c5cccc(CN6CCOCC6)c5)ccc34)cc2)c1` here?
The outcome was “inactive”.

Which outcome does the source give for `C[C@@H](COc1ccc(-c2ccccc2)cc1)CON1C(N)=NC(N)=NC1(C)C` here?
Its outcome is “inactive”.

Which outcome does the source give for `CC(CCON1C(N)=NC(N)=NC1(C)C)c1ccc(Cl)c(Cl)c1` (stereo not given) here?
The outcome was “inactive”.

Which outcome does the source give for `CCOc1ccc(Br)cc1/C=C/C(=O)Nc1ccc(C2CCN(C)CC2)cc1` here?
The outcome was “inactive”.

`CN(C)CCNC(=O)c1ccc2c(c1)n(C1CCN(S(=O)(=O)c3ccc(-c4ccccc4)cc3)CC1)c(=O)n2CC1CCCCC1` was tested. Which outcome did it give?
Its outcome is “inactive”.

Which outcome does the source give for `CC(=O)Nc1ccc(CN2CCN(C(c3ccc(F)cc3)c3ccc(F)cc3)CC2)cc1` here?
The outcome was “inactive”.

For `Cc1cc(=O)oc2c1ccc1oc(C(O)c3ccc(Cl)cc3)c(C)c12` (stereo not given), which outcome is on record?
Its outcome is “inactive”.

How did the outcome turn out when `Cc1ccc2c(c1C)NC(=O)C21NN=C(c2ccccc2)S1` (stereo not given) was run?
Its outcome is “inactive”.

With `CCC(C)NC(=O)Nc1ccc(-c2cccc(-c3nc4ccccc4[nH]3)c2)cc1` (stereo not given) as the compound, how does the outcome read?
Its outcome is “inactive”.

How did the outcome turn out when `CN(C)CC1c2[nH]c3ccccc3c2CCN1C(=O)Nc1ccc(Cl)c(Cl)c1` (stereo not given) was run?
Its outcome is “inactive”.

With `O=C(Nc1cccc(-c2cccc(-c3nc4ccc(F)cc4[nH]3)c2)c1)Nc1ccc2c(c1)OCO2` as the compound, how does the outcome read?
The outcome was “inactive”.

For `CCN(CC)CC#Cc1ccc2[nH]c(C)c(Cl)c(=O)c2c1`, which outcome is on record?
Its outcome is “inactive”.

With `COc1cc(Cc2cnc(NCCN3CCNCC3)nc2N)ccc1OCc1ccc(C(F)(F)F)cc1` as the compound, how does the outcome read?
The outcome was “inactive”.

With `NC(=O)C1CCN(Cc2cccc(-c3ccc(-c4nc5ccc(C(F)(F)F)cc5[nH]4)cc3)c2)CC1` as the compound, how does the outcome read?
The outcome was “inactive”.

How did the outcome turn out when `C=CCc1cc(Br)ccc1OCCCON1C(N)=NC(N)=NC1(C)C` was run?
The outcome was “inactive”.

`CC(C)(C)c1ccc(CNCCOc2ccc(Nc3nnc(-c4ccc(-c5ncc[nH]5)cc4)o3)c3ccccc23)cc1` was tested. Which outcome did it give?
The outcome was “inactive”.

For `COc1ccc(C=NNc2cc(C)nc3c(C)cccc23)c2ccccc12`, which outcome is on record?
The outcome was “inactive”.

Which outcome does the source give for `COc1ccc2nc3cc(Cl)ccc3c(NCCCCN3CCNCC3)c2c1` here?
Its outcome is “inactive”.

How did the outcome turn out when `CC(C)CN1CCCN(Cc2cccc(NC(=O)c3ccc(-c4ccccc4)cc3)c2)CC1` was run?
The outcome was “inactive”.

For `CCCOc1ccccc1C(=O)Nc1nonc1-c1ccc(OCC)c(OCC)c1`, which outcome is on record?
Its outcome is “inactive”.

For `CCN(CCCN1CCCCC1)c1cc(C)nc(Nc2cc(C)ccc2C)n1`, which outcome is on record?
The outcome was “inactive”.

With `Nc1ncnc2nc(-c3ccc(F)cc3)cc(-c3ccc(NC(=O)c4ccccc4)cc3)c12` as the compound, how does the outcome read?
Its outcome is “inactive”.

`CCCNCc1ccc(-c2ccc(CN(CCOC)C(=O)c3cccc(C#N)c3)cc2)nc1` was tested. Which outcome did it give?
The outcome was “inactive”.

With `COc1cccc2c(NCCNc3ccnc4c(OC)cccc34)ccnc12` as the compound, how does the outcome read?
The outcome was “inactive”.

How did the outcome turn out when `CN(C)CCNCc1ccc(-c2ccc(-c3nc4ccccc4[nH]3)s2)cc1` was run?
Its outcome is “inactive”.

How did the outcome turn out when `Clc1ccc(-c2cc3c(NCc4ccncc4)nccc3s2)cc1` was run?
The outcome was “inactive”.

With `CNC(=O)C1Cc2c([nH]c3cc(Cl)ccc23)C2(CCN(CCc3ccccc3)CC2)N1` (stereo not given) as the compound, how does the outcome read?
Its outcome is “inactive”.
